From ChEMBL document CHEMBL3433997, “St. Jude Leishmania screening dataset” (2016) come the findings set out here.

Broadly, the inhibition is the drop in the measured response relative to a control, in per cent.

Type in all cases: functional
For assay [1], the target named is Solute carrier family 2, facilitated glucose transporter member 1 (Homo sapiens) (UniProt P11166). The assay can be described thus: ST_JUDE_LEISH: Cytotoxicity at 2uM final concentration against transgenic Leishmania Mexicana promastigotes LmGLUT1 that are glucose transport deficient and complemented with the human glucose transporter GLUT1. Activity is measured by DNA content using SYBR green in vitro.
Chain of Solute carrier family 2, facilitated glucose transporter member 1 (Homo sapiens) (P11166 whole entry): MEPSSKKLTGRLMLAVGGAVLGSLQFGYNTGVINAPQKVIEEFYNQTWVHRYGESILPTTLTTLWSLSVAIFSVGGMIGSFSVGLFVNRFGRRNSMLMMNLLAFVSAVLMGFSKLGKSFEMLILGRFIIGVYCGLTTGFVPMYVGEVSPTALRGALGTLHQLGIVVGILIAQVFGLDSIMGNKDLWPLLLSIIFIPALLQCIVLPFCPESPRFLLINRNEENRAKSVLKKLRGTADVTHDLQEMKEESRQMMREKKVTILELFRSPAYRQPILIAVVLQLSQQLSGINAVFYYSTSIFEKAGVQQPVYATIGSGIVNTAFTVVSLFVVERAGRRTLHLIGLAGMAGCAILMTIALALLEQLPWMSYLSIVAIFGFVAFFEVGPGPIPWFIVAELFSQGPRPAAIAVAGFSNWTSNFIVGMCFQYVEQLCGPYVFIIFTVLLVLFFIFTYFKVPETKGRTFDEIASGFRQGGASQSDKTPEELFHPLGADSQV

In assay [2] the target is Hexose transporter 1 (Plasmodium falciparum) (UniProt O97467). Kind of assay: ST_JUDE_LEISH: Cytotoxicity at 2uM final concentration against transgenic Leishmania Mexicana promastigotes LmPfHT that are glucose transport deficient and complemented with the Plasmodium falciparum hexose transporter. Activity is measured by DNA content using SYBR green in vitro.
For assay [3], the target named is Glucose transporter (Leishmania mexicana) (UniProt O61059). The assay can be described thus: ST_JUDE_LEISH: Cytotoxicity at 2uM final concentration against transgenic Leishmania Mexicana promastigotes LmGT2 that are glucose transport deficient and complemented with the L. Mexicana glucose transporter 2. Activity is measured by DNA content using SYBR green in vitro.

For the compound `Cc1cc(O)nc(NC#N)n1`, the inhibition in assay [1] came to 2.54%; in assay [2] it was 3.15%; in assay [3], 2.82%.

For the compound `CCCOc1ccc(C(=O)Nc2nonc2-c2ccc(OC)c(OC)c2)cc1`, the results for the inhibition in assay [1], in assay [2] and in assay [3] were 8.69%, 7.86% and 5.89%, respectively.

On to `O=[N+]([O-])c1ccccc1/C=N/Nc1ccnc2cc(Cl)ccc12`, for which the inhibition in assay [1] was found to be 4.36%; in assay [2], 4.22%; in assay [3], 3.41%.

As for `N#Cc1cnc2cc(-c3cnc(CNCCN4CCOCC4)s3)ccc2c1Nc1ccc(Oc2ccccc2)cc1`, the values for the inhibition in assay [1], in assay [2] and in assay [3] were 1.96%, 3.38% and 1.64%, respectively.

For `Cc1noc(C)c1-c1cccc(CNCc2cccc(-c3csc(-c4nc5ccccc5[nH]4)c3)c2)c1`, the values for the inhibition in assay [1], in assay [2] and in assay [3] were 2.13%, 3.22% and 1.31%, respectively.

Consider `CC1CN(c2cc(=O)n(Cc3cccc(NC(=O)Nc4ccc(-c5ccccc5)cc4)c3)cn2)CC(C)N1` (configuration not stated), for which the inhibition is 1.17% in assay [1], 2.06% in assay [2] and -1.85% in assay [3].

`CC(C)NCc1cccc(-c2cccc(NC(=O)c3ccc(C#N)cc3)c2)c1`: the inhibition in assay [1] is -1.2%; in assay [2] it was 1.04%; in assay [3] it was -1.22%.

Take `CC1(C)N=C(NC(=O)c2ccc([N+](=O)[O-])cc2)N=C(N)N1OCc1ccc2ccccc2c1`: the inhibition was 3.85% in assay [1], 4.18% in assay [2] and -0.07% in assay [3].

On to `O=C(NC1CCN(Cc2ccccc2)CC1)c1ccc(-c2nc3cc(Cl)c(F)cc3[nH]2)cc1`, for which the results for the inhibition in assay [1], in assay [2] and in assay [3] were 1.14%, 0.15% and 2.45%, respectively.

As to `NC(=O)c1cccc(Nc2nccc(Nc3ccc(Oc4cccc5ccccc45)cc3)n2)c1`, the inhibition in assay [1] is 7.84%; in assay [2] it was 7.66%; in assay [3], 1.31%.

Turning to `Cc1cccc(NC(=O)c2ccc(C(=O)NC3CCN(CC4CCCCC4)C3)cc2)c1` (configuration not stated), the inhibition in assay [1] is 5.04%; in assay [2], 3.98%; in assay [3], -1.15%.

On to `COc1ccc(-c2cnc3[nH]cc(-c4ccc(C(=O)O)cc4)c3c2)cn1`, for which the inhibition in assay [1] was -1.03%; in assay [2], 5.94%; in assay [3], 0.18%.

Turning to `CC1CCc2c(C(=O)Nc3c(F)cc(F)cc3Br)csc2C1` (configuration not stated), the inhibition in assay [1] was -0.18%; in assay [2] it was 0.02%; in assay [3], -0.61%.

For the compound `COc1c(C2CCN(CCCCNC(=O)c3oc(-c4ccc(Cl)cc4)cc3CO)CC2)ccc2c1CCCC2`, the figures for the inhibition in assay [1], in assay [2] and in assay [3] were 1.58%, 1.81% and 3.08%, respectively.

As for `COc1cc(C(=O)NC2CCc3ccccc32)cc(Cl)c1OC` (configuration not stated), the inhibition in assay [1] is -4.04%; in assay [2], -0.96%; in assay [3], -0.41%.

In the case of `O=S1(=O)NCc2ccc(Nc3nccc(Nc4ccc5c(cnn5Cc5ccccc5)c4)n3)cc21`, the inhibition in assay [1] was -0.8%; in assay [2], 6.35%; in assay [3] it was -1.65%.

With `O=C(Nc1cccc(CN2CCCN(Cc3ccccc3)CC2)c1)c1ccc(-c2ccccc2)cc1`, the inhibition was 3% in assay [1], 4.14% in assay [2] and -0.61% in assay [3].

Regarding `C=CCOC(=O)N1CCC(CNCc2cccc(-c3ccc(-c4nc5cccc(C)c5[nH]4)s3)c2)C1` (configuration not stated), the inhibition was -0.28% in assay [1], -0.37% in assay [2] and -0.89% in assay [3].

For the compound `c1ccc2[nH]c(-c3ccc(-c4ccc(CNCCc5ccncc5)cc4)s3)nc2c1`, the inhibition in assay [1] was determined as 8.39%; in assay [2], 5.02%; in assay [3], 2.3%.

In the case of `COc1cc2nc(N(C)CC3COc4ccccc4O3)nc(N)c2cc1OC` (configuration not stated), the inhibition is 3.64% in assay [1], 1.69% in assay [2] and -0.97% in assay [3].

Take `O=C(/C=C/c1ccccc1)N1CCOC(CCN2CCC(c3ccccc3)CC2)(c2ccc(Cl)c(Cl)c2)C1` (configuration not stated): the inhibition turned out to be 13.3% in assay [1], 7.51% in assay [2] and 7.43% in assay [3].

Take `CCn1c(Cc2ccccc2)nnc1Sc1ccc([N+](=O)[O-])c(C#N)c1`: the inhibition in assay [1] amounted to 5.75%; in assay [2] it was 6.38%; in assay [3] it was 3.87%.

With `CCCCCN1CCCN(Cc2cccc(NC(=O)c3cc4ccccc4s3)c2)CC1`, the inhibition came out at 1.99% in assay [1], 1.5% in assay [2] and 3.66% in assay [3].

As to `NC(=O)c1cccc(C(=O)Nc2cccc(-c3ccc(-c4nc5cc(C(F)(F)F)ccc5[nH]4)cc3)c2)c1`, the inhibition in assay [1] was 0.31%; in assay [2], 4.83%; in assay [3] it was 2.53%.

As to `Cc1cc(N[C@@H](CC(C)C)C(=O)NCc2cccs2)nc(NCCc2ccccc2)n1`, the figures for the inhibition in assay [1], in assay [2] and in assay [3] were 7.7%, 5.79% and 5.49%, respectively.

For the compound `Cc1[nH]c2ccccc2c1CC1CCN(CC2CCN(C(=O)/C=C/c3ccc(Cl)c(Cl)c3)CC2)CC1`, the inhibition in assay [1] was found to be 0.92%; in assay [2], 1.33%; in assay [3], 1.79%.

Consider `CCCc1nc2c(N3CC(NC(=O)/C=C/c4ccccc4)C3)cccc2n1C1CC1`, for which the inhibition worked out at 9% in assay [1], 7.28% in assay [2] and 8.19% in assay [3].

Turning to `Cc1cccc(C)c1CNc1ccnc2cc(C#N)ccc12`, the inhibition in assay [1] worked out at 3.83%; in assay [2] it was 3.15%; in assay [3], 2.98%.

Take `Clc1ccc(-c2cc(-c3csc(NCCN4CCCCC4)n3)on2)cc1`: the inhibition in assay [1] came to 6.93%; in assay [2], 7.19%; in assay [3] it was 5.8%.

For the compound `CN1CCN(c2ccnc3ccc(NC(=O)Nc4ccc5c(c4)CCC5=O)cc23)CC1`, the inhibition in assay [1] stood at 3.7%; in assay [2] it was 2.43%; in assay [3], 5.45%.

On to `COc1ccc(CC2(c3ccc(F)cc3)N=C(N)N(CCCc3cccnc3)C2=O)cc1` (configuration not stated), for which the figures for the inhibition in assay [1], in assay [2] and in assay [3] were 2.7%, 1.49% and 2.08%, respectively.

For `Cc1ccccc1C1CCN(C2CCC(NC(=O)/C=C/c3cccc(Cl)c3Cl)CC2)CC1` (configuration not stated), the inhibition in assay [1] was found to be 4.12%; in assay [2], 1.26%; in assay [3], 4.18%.

Regarding `S=C(Nc1ccc(Cl)cc1)Nc1ccc(Nc2ccccc2)cc1`, the values for the inhibition in assay [1], in assay [2] and in assay [3] were 6.97%, 5.37% and 5%, respectively.

Take `Cc1ccc(NC(=O)c2ccc(CN3CCCN(CCC(C)C)CC3)cc2)cc1F`: the inhibition in assay [1] was 7.11%; in assay [2], 7.04%; in assay [3] it was 9.05%.
